# From the supplement of paper PMC4840960
# ± gives the standard deviation of the averaged measurements.
# Test system: E18 rat cortical neuron-glia co-culture
# Test: fiber score / MBP score (myelination specific beyond OL differentiation) (ratio); higher = more myelination-specific MBP alignment
# Conditions: 1 µM; treatment time: 8 days (DIV5-DIV13)
# Outline: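 The measure is the ratio of fiber score to MBP score, where fiber score is continuous MBP fiber length per Olig2+ nucleus and MBP score is thresholded MBP area × intensity per Olig2+ nucleus. Primary E18 rat cortical co-cultures received library compounds at 1 or 5 µM in myelination medium from DIV5 to DIV13, then were fixed in 4 % paraformaldehyde and stained for MBP, Olig2 and DAPI before analysis of four 10X fields per well in duplicate wells.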
row,SMILES,fiber score / MBP score
1,Clc1ccc(CO/N=C(\Cn2ccnc2)c2ccc(Cl)cc2Cl)c(Cl)c1 [Oxiconazole],0.501
2,CN(C)CCOC(c1ccc(Cl)cc1)c1ccccn1 (stereo not drawn) [Carbinoxamine],1.21
3,CCc1c(C)[nH]c2c1C(=O)C(CN1CCOCC1)CC2 (stereo not drawn) [Molindone],0.619
4,NS(=O)(=O)c1cc2c(cc1C(F)(F)F)NC(Cc1ccccc1)NS2(=O)=O (stereo not drawn) [Bendroflumethiazide],0.474
5,Cc1cccc(Nc2ccncc2S(=O)(=O)NC(=O)NC(C)C)c1 [Torsemide],0.837
6,NC(=O)c1ncn([C@@H]2O[C@H](CO)[C@@H](O)[C@H]2O)n1 [Ribavirin],1.17
7,O=C(O)c1cc(=O)c2c(OCC(O)COc3cccc4oc(C(=O)O)cc(=O)c34)cccc2o1 [Cromolyn Sodium],0.501
8,CC(C(O)c1ccc(O)cc1)N1CCC(Cc2ccccc2)CC1 (stereo not drawn) [Ifenprodil],0.348
9,CC[C@H]1OC(=O)[C@H](C)C(=O)[C@H](C)[C@@H](O[C@@H]2O[C@H](C)C[C@H](N(C)C)[C@H]2O)[C@](C)(OC)C[C@@H](C)C(=O)[C@H](C)[C@H]2N(CCCCn3cnc(-c4cccnc4)c3)C(=O)O[C@]12C [Telithromycin],0.819
10,COc1cc(/C=C/c2ccc(O)cc2)cc(OC)c1 [Pterostilbene],0.637
11,CN(C)C(=O)C(CCN1CCC(O)(c2ccc(Cl)cc2)CC1)(c1ccccc1)c1ccccc1 [Loperamide],0.58
12,CCCN(CCC)S(=O)(=O)c1ccc(C(=O)O)cc1 [Probenecid],0.973
13,Cc1ccc(O)c([C@H](CCN(C(C)C)C(C)C)c2ccccc2)c1 [Tolterodine],0.747
14,Cc1nnc(SCC2=C(C(=O)O)N3C(=O)[C@@H](NC(=O)Cn4cnnn4)[C@H]3SC2)s1 [Cefazolin],0.798
15,CCN(CC)C(=S)SSC(=S)N(CC)CC [Disulfiram],1.15
16,O=c1[nH]cc(F)c(=O)[nH]1 [5-Fluorouracil],1.24
17,CN1CCN(CCCN2c3ccccc3Sc3ccc(C(F)(F)F)cc32)CC1 [Trifluoperazine],0.177
18,CCOC(=O)N1CCC(=C2c3ccc(Cl)cc3CCc3cccnc32)CC1 [Loratadine],0.832
19,CC1(C)S[C@@H]2[C@H](NC(=O)Cc3ccccc3)C(=O)N2[C@H]1C(=O)O [Penicillin G],0.898
20,CN(C/C=C/C#CC(C)(C)C)Cc1cccc2ccccc12 [Terbinafine],0.788

row,SMILES,fiber score / MBP score
1,COC(=O)Nc1nc2cc(C(=O)c3ccc(F)cc3)ccc2[nH]1 [Flubendazole],0.494
2,CCN1CCN(C(=O)N[C@@H](C(=O)N[C@@H]2C(=O)N3[C@@H]2SC(C)(C)[C@@H]3C(=O)O)c2ccccc2)C(=O)C1=O [Piperacillin],0.703
3,Oc1c(Cl)cc(Cl)c2cccnc12 [Chloroxine],2.26
4,C[C@H](CS)C(=O)N1CCC[C@H]1C(=O)O [Captopril],0.773
5,CCOC(=O)C1=C(COCCN)NC(C)=C(C(=O)OC)C1c1ccccc1Cl (stereo not drawn) [Amlodipine],0.613
6,C[C@H]1COc2c(C3(N)CC3)c(F)cc3c(=O)c(C(=O)O)cn1c23 [Pazufloxacin],0.814
7,COc1ccc2c3c1O[C@H]1C[C@@H](O)C=C[C@@]31CCN(C)C2 [Galantamine],0.69
8,Cc1ccccc1C(OCCN(C)C)c1ccccc1 (stereo not drawn) [Orphenadrine],0.693 ± 0.21
9,CO[C@@]1(NC(=O)Cc2cccs2)C(=O)N2C(C(=O)O)=C(COC(N)=O)CS[C@@H]21 [Cefoxitin],0.901
10,O=C1CCc2ccc(OCCCCN3CCN(c4cccc(Cl)c4Cl)CC3)cc2N1 [Aripiprazole],0.301
11,CCCc1c(OCCCCc2nnn[nH]2)ccc(C(C)=O)c1O,0.683
12,C=CCc1ccc(O)c(-c2ccc(O)c(CC=C)c2)c1 [Honokiol],0.744
13,CC(C)(O)c1ccccc1CC[C@@H](SCC1(CC(=O)O)CC1)c1cccc(/C=C/c2ccc3ccc(Cl)cc3n2)c1 [Montelukast],0.64
14,CCN(CC)C(=O)C1(c2ccccc2)CC1CN (stereo not drawn) [Milnacipran],0.697
15,CCN1CCCC1CNC(=O)c1cc(S(=O)(=O)CC)ccc1OC (stereo not drawn) [Sultopride],0.758
16,c1ccc(CC2=NCCN2)cc1 [Tolazoline],0.396
17,Clc1ccc(COC(Cn2ccnc2)c2ccc(Cl)cc2Cl)cc1 (stereo not drawn) [Econazole],0.731
18,Brc1c(NC2=NCCN2)ccc2nccnc12 [Brimonidine],0.915
19,C#C[C@]1(O)CC[C@H]2[C@@H]3[C@H](C)CC4=C(CCC(=O)C4)[C@H]3CC[C@@]21C [Tibolone],0.647

# Same assay, conditions: 5 µM; treatment time: 8 days (DIV5-DIV13)
row,SMILES,fiber score / MBP score
1,CN(C)CCOC(c1ccc(Cl)cc1)c1ccccn1 (stereo not drawn) [Carbinoxamine],1.23
2,CCc1c(C)[nH]c2c1C(=O)C(CN1CCOCC1)CC2 (stereo not drawn) [Molindone],0.498
3,NS(=O)(=O)c1cc2c(cc1C(F)(F)F)NC(Cc1ccccc1)NS2(=O)=O (stereo not drawn) [Bendroflumethiazide],0.559
4,Cc1cccc(Nc2ccncc2S(=O)(=O)NC(=O)NC(C)C)c1 [Torsemide],0.949
5,NC(=O)c1ncn([C@@H]2O[C@H](CO)[C@@H](O)[C@H]2O)n1 [Ribavirin],1.03
6,O=C(O)c1cc(=O)c2c(OCC(O)COc3cccc4oc(C(=O)O)cc(=O)c34)cccc2o1 [Cromolyn Sodium],0.409
7,CC(C(O)c1ccc(O)cc1)N1CCC(Cc2ccccc2)CC1 (stereo not drawn) [Ifenprodil],0.136
8,COc1cc(/C=C/c2ccc(O)cc2)cc(OC)c1 [Pterostilbene],0.668
9,CN(C)C(=O)C(CCN1CCC(O)(c2ccc(Cl)cc2)CC1)(c1ccccc1)c1ccccc1 [Loperamide],0.368
10,CCCN(CCC)S(=O)(=O)c1ccc(C(=O)O)cc1 [Probenecid],1.44
11,Cc1nnc(SCC2=C(C(=O)O)N3C(=O)[C@@H](NC(=O)Cn4cnnn4)[C@H]3SC2)s1 [Cefazolin],1.19
12,CCOC(=O)N1CCC(=C2c3ccc(Cl)cc3CCc3cccnc32)CC1 [Loratadine],0.575
13,CC1(C)S[C@@H]2[C@H](NC(=O)Cc3ccccc3)C(=O)N2[C@H]1C(=O)O [Penicillin G],1.19
14,CCN1CCN(C(=O)N[C@@H](C(=O)N[C@@H]2C(=O)N3[C@@H]2SC(C)(C)[C@@H]3C(=O)O)c2ccccc2)C(=O)C1=O [Piperacillin],0.948
15,C[C@H](CS)C(=O)N1CCC[C@H]1C(=O)O [Captopril],0.704
16,C[C@H]1COc2c(C3(N)CC3)c(F)cc3c(=O)c(C(=O)O)cn1c23 [Pazufloxacin],1.19
17,COc1ccc2c3c1O[C@H]1C[C@@H](O)C=C[C@@]31CCN(C)C2 [Galantamine],0.673
18,Cc1ccccc1C(OCCN(C)C)c1ccccc1 (stereo not drawn) [Orphenadrine],0.896 ± 0.071
19,CO[C@@]1(NC(=O)Cc2cccs2)C(=O)N2C(C(=O)O)=C(COC(N)=O)CS[C@@H]21 [Cefoxitin],0.686
20,CCCc1c(OCCCCc2nnn[nH]2)ccc(C(C)=O)c1O,1
21,CCN(CC)C(=O)C1(c2ccccc2)CC1CN (stereo not drawn) [Milnacipran],0.817
22,CCN1CCCC1CNC(=O)c1cc(S(=O)(=O)CC)ccc1OC (stereo not drawn) [Sultopride],0.461
23,Brc1c(NC2=NCCN2)ccc2nccnc12 [Brimonidine],0.784
24,C#C[C@]1(O)CC[C@H]2[C@@H]3[C@H](C)CC4=C(CCC(=O)C4)[C@H]3CC[C@@]21C [Tibolone],0.773
